# Several values for one entry are separate records, joined by “and”; a condition that tells them apart may be missing. Equal values may be shown once. Inconclusive results are not listed. Where a call stands in place of a potency, no number is given. The source holds several records for some structures; these can differ, active in one and inactive in another. Activity calls are given as the source filed them. Unless noted, the call rests on the fitted dose curve; in most records, active means well fitted curve in the direction sought with a large enough effect in the repeat runs; inconclusive means weak or mixed curves; inactive means no such curve, though single readings can be large; an effect the other way counts as inactive or inconclusive.
# Assays:
# [1] = qHTS assay to identify small molecule agonists of the estrogen related receptor (ERR) signaling pathway from Tox21 library (AID 1224849; calls by dose curve; further: nearly all actives have a fitted effect of over 15% in size); conditions: ERR reporter cell line, ONE-Glo luciferase, 18 h; at 42.5 µM (top of the series)
# Summary of the method: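 ERR reporter cells (NTP line) pre-incubated 6 hours at 37 C, then exposed to compounds for 18 hours at 37 C. ONE-Glo luciferase luminescence was read after 30 minutes at room temperature.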
# [2] = qHTS assay to identify small molecule agonists of H2AX (AID 1224845; active means well fitted activation curve with a large enough effect in the signal ratio in the repeat runs, not every such curve was filed as active; the % refers to the signal ratio); conditions: CHO-K1 phospho-H2AX Ser139 HTRF, 3 h; series mostly up to 154 µM
# Summary of the method: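 Wild-type CHO-K1 cells, plated overnight, exposed 3hr at 37C to 15 concentrations (0.76% DMSO final). Lysed, then HTRF anti-pH2AX (S139) cryptate and anti-H2AX-d2 antibodies, 24 hr room temperature; 665/620 nm emission read.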
# [3] = qHTS assay to identify small molecule agonists of the hypoxia (HIF-1) signaling pathway (AID 1224846; active means well fitted activation curve with a large enough effect in the signal ratio in the repeat runs, not every such curve was filed as active; the % refers to the signal ratio); conditions: HRE-bla ME-180 cells, beta-lactamase ratio, 17 h; series mostly up to 76.8 µM
# Summary of the method: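 HRE-bla ME-180 beta-lactamase reporter cells in medium with 0.5% dialyzed FBS, pre-incubated 5 h then exposed to compounds 17 h at 37C, 5% CO2; reporter induction read with CCF4-AM FRET substrate.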
# [4] = qHTS assay to identify small molecule agonists of H2AX - cell viability counter screen (AID 1224847; calls by dose curve; further: nearly all actives have a fitted effect of over 30% in size; further: potency means the concentration at half of the fitted maximal effect); conditions: CHO-K1 viability, CellTiter-Glo luminescence, 3 h; series mostly up to 154 µM
# Summary of the method: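 Counter-screen for viability: CellTiter-Glo ATP luminescence read after 3 h compound treatment (15-point titration, 0.76% DMSO final) of CHO-K1 cells at 37C, with 30 min room-temperature reagent incubation.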
# [5] = qHTS RealTime-Glo MT Cell Viability Assay in HepG2 cells - 24 hour (AID 1224867); conditions: RealTime-Glo luminescence; series mostly up to 76.8 µM; further: nearly all actives have a fitted effect of over 50% in size
# Summary of the method: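 HepG2 cells (600/well) were dispensed with RealTime-Glo reagents, incubated 5 h at 37 °C, then treated with compounds in DMSO for up to 40 h. Nonlytic NanoLuc luminescence reflecting viable cells was read at each stated time point.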
# [6] = qHTS RealTime-Glo MT Cell Viability Assay in HEK293 cells - 32 hour (AID 1224868); conditions: RealTime-Glo luminescence; series mostly up to 76.8 µM; further: nearly all actives have a fitted effect of over 50% in size; further: potency means the concentration at half of the fitted maximal effect
# Summary of the method: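 HEK293 cells seeded with NanoLuc/prosubstrate reagent, rested 5 h at 37 C, then dosed and kept at 37 C up to 40 h. Nonlytic real-time luminescence from viable cells read at 0, 8, 16, 24, 32 and 40 h.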
# [7] = qHTS RealTime-Glo MT Cell Viability Assay in HepG2 cells - 40 hour (AID 1224870); conditions: RealTime-Glo luminescence; series mostly up to 76.8 µM; further: nearly all actives have a fitted effect of over 50% in size; further: potency means the concentration at half of the fitted maximal effect
# Summary of the method: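 HepG2 cells (600/well) mixed with RealTime-Glo MT reagent, settled 5 h at 37 C/5% CO2 before compound addition. Nonlytic NanoLuc luminescence from viable-cell prosubstrate reduction read repeatedly during 40 h treatment at 37 C.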
# [8] = A CellTox Green Cytotoxicity Assay to monitor cytotoxicity in HEK293 cells - 40 hour (AID 1224871); conditions: CellTox Green fluorescence; series mostly up to 76.8 µM; further: nearly all actives have a fitted effect of over 45% in size; further: potency means the concentration at half of the fitted maximal effect
# Summary of the method: (§1)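 HEK293 cells, 600/well, were preincubated 5 hours and then exposed to compounds at 37 C for up to 40 hours. A cell-impermeant cyanine dye staining dead-cell DNA was read by fluorescence at 0, 8, 16, 24, 32 and 40 h time points.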
# [9] = A CellTox Green Cytotoxicity Assay to monitor cytotoxicity in HEK293 cells - 0 hour (AID 1224869); conditions: CellTox Green fluorescence; series mostly up to 76.8 µM; further: nearly all actives have a fitted effect of over 50% in size
# Summary of the method: as §1
SMILES,"activity change, positive = activation [1]",Potency [2],outcome [3],Potency [4],Potency [5],Potency [6],Potency [7],Potency [8],Potency [9]
COc1cc([C@H]2Oc3cc([C@H]4Oc5cc(O)cc(O)c5C(=O)[C@@H]4O)ccc3O[C@@H]2CO)ccc1O,4.78% (inactive),,,,,,,,
C=C1C[C@H]2[C@@H]3C=C(C)C4=CC(=O)CC[C@]4(C)[C@H]3CC[C@]2(C)[C@@]1(OC(C)=O)C(C)=O,-56.4% (inactive) and -29.1% (inactive),,,,,,,,
CC(=O)O[C@]1(C(C)=O)CC[C@H]2[C@@H]3C=C(Cl)C4=CC(=O)CC[C@]4(C)[C@H]3CC[C@@]21C,,inactive,inactive,101 µM (active) and inactive,inactive,19.5 µM (active),inactive,inactive,
CC(=O)Nc1ccc2c(c1)Cc1cc(NC(C)=O)ccc1-2,,inactive,inactive,inactive,,inactive,inactive,inactive,inactive
Nc1ccc2c(c1)C(=O)c1ccccc1C2=O,,inactive,inactive,98.9 µM (active) and inactive,inactive,inactive,inactive,30.3 µM (active) and inactive,inactive
OC[C@H]1O[C@@H]2O[C@H]3[C@H](O)[C@@H](O)[C@@H](O[C@H]4[C@H](O)[C@@H](O)[C@@H](O[C@H]5[C@H](O)[C@@H](O)[C@@H](O[C@H]6[C@H](O)[C@@H](O)[C@@H](O[C@H]7[C@H](O)[C@@H](O)[C@@H](O[C@H]1[C@H](O)[C@H]2O)O[C@@H]7CO)O[C@@H]6CO)O[C@@H]5CO)O[C@@H]4CO)O[C@@H]3CO,,inactive,inactive,inactive,inactive,inactive,inactive,inactive,
C=CCCCCCCCCCC,,inactive,inactive,inactive,inactive,inactive,inactive,inactive,inactive
CC(=O)[C@@]1(O)CC[C@H]2[C@@H]3C[C@H](C)C4=CC(=O)C=C[C@]4(C)[C@@]3(F)[C@@H](O)C[C@@]21C,,inactive,inactive,inactive,,19.5 µM (active) and inactive,inactive,inactive,inactive
CCCOCCO,,inactive,inactive,inactive,inactive,inactive,inactive,inactive,inactive
C1COCCN1,,inactive,inactive,inactive,,inactive,inactive,inactive,inactive
Cc1ccc2c(c1)C(=O)OC2=O,,inactive,inactive,inactive,inactive,inactive,inactive,inactive,inactive
[Na+],,inactive,inactive,inactive,inactive,inactive,inactive and 38.9 µM (active),inactive,inactive
C=C[Si](OCCOC)(OCCOC)OCCOC,,inactive,inactive,inactive,inactive,inactive,inactive,inactive,inactive
COc1ccc2nc(N)sc2c1,,inactive,inactive,inactive,,inactive and 2.19 µM (active),inactive,inactive,inactive
C=CCNCC=C,,inactive,inactive,inactive,,inactive,inactive,inactive,
Cc1ccc(C)c(O)c1,,inactive,inactive,inactive,,inactive,inactive,inactive,
NCCN,,inactive,inactive,inactive,,inactive,inactive and 13.8 µM (active),inactive,inactive
CCCCCCCCCCC(CO)CCCCCCCC (configuration not stated),,inactive,inactive,inactive,inactive,inactive,inactive,inactive,
O=C(O)CCCC(=O)O,,inactive,inactive,inactive,,inactive,inactive,inactive,inactive
CC1(C)O[C@@H]2C[C@H]3[C@@H]4C[C@H](F)C5=CC(=O)C=C[C@]5(C)[C@@]4(F)[C@@H](O)C[C@]3(C)[C@]2(C(=O)CO)O1,,inactive,inactive,inactive,,inactive,inactive,inactive,

SMILES,"activity change, positive = activation [1]",Potency [2],outcome [3],Potency [4],Potency [5],Potency [6],Potency [7],Potency [8],Potency [9]
C=C[C@@]1(C)CC(=O)[C@]2(O)[C@@]3(C)[C@@H](O)CCC(C)(C)[C@@H]3[C@H](O)[C@H](OC(C)=O)[C@@]2(C)O1,,inactive,inactive,inactive,inactive,inactive,inactive,inactive,inactive
CC1(C)C(C=C(Cl)Cl)C1C(=O)OCc1cccc(Oc2ccccc2)c1 (configuration not stated),,inactive,inactive,inactive,inactive,inactive,inactive,inactive,
Nc1cc([N+](=O)[O-])ccc1C(=O)O,,inactive,inactive,inactive,inactive,inactive,inactive,inactive,inactive
Cc1ccc(S(=O)(=O)O)cc1C,,inactive,inactive,inactive,inactive,inactive,inactive,inactive,inactive
CC/C=C\C/C=C\C/C=C\CCCCCCCC(=O)O,,inactive,inactive,inactive,inactive,inactive,inactive,inactive,inactive
CCCN1C=CN(C)C1,,inactive,inactive,inactive,inactive,inactive,inactive,inactive,
CCCCCCC(C)O (configuration not stated),,inactive,inactive,inactive,,inactive,inactive,inactive,
Cc1ccc(N)c([N+](=O)[O-])c1,,inactive,inactive,inactive,,inactive,inactive,inactive,
COC(=O)c1ccc(C)cc1,,inactive,inactive,inactive,inactive,inactive,inactive,inactive,inactive
Clc1ccc(Sc2cc(Cl)c(Cl)cc2Cl)cc1,,inactive,inactive,inactive,inactive,inactive,inactive,inactive,
CCCCCCCCCCCCO,,inactive,inactive,inactive,,inactive,inactive,4.84 µM (active),inactive
CCC(Cc1c(I)cc(I)c(N)c1I)C(=O)O (configuration not stated),,inactive,inactive,inactive,inactive,inactive,inactive,inactive,
CC(C)(C)c1cccc(C(C)(C)C)c1O,,inactive,inactive,inactive,,24 µM (active) and inactive,inactive,47.9 µM (active) and inactive,inactive
c1ccc2ncccc2c1,,inactive,inactive,inactive,inactive,inactive,inactive,inactive,
CCCCCCOCCOCCO,,inactive,inactive,inactive,inactive,inactive,inactive,inactive,inactive
O=Cc1ccccc1C=O,,inactive,inactive,inactive,inactive,inactive,38.9 µM (active) and inactive,inactive,
Brc1nc2ccccc2s1,,inactive,inactive,inactive,inactive,inactive,inactive,inactive,
CCC/C=C/C=O,,inactive,inactive,inactive,inactive,inactive,inactive,inactive,inactive
CC(=O)OC(C)C,,inactive,inactive,inactive,inactive,inactive,inactive,inactive,inactive
Cc1ccc(C(C)(C)C)cc1,,inactive,inactive,inactive,inactive,inactive,inactive,inactive,

# Reference: PubChem BioAssay (Tox21)
